Test results published in PubChem BioAssay (EPA / NIEHS).
Results filed as inconclusive are left out. The source made the active and inactive calls. Rule for the calls, unless noted: active = hit-call score of the fitted dose curve at least 0.9, where 1 is the maximum; inactive = score below 0.9.

How the values were obtained:
[1] = ATG_CRE_CIS: Attagene CIS-FACTORIAL HepG2 Assay for human cAMP Responsive Element (CRE) binding protein 3 (AID 2282926); conditions: HepG2 CRE cis-reporter, Attagene multiplexed mRNA; actives raise or lower the signal
Outline: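 Induced reporter mRNA from a CRE cis element, measured in HepG2 among many multiplexed units at 24 h. Detection used RT-PCR plus capillary electrophoresis of fluorescent fragments; DMSO served as negative control.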

[2] = ATG_DR4_LXR_CIS: Attagene CIS-FACTORIAL HepG2 Assay for human Liver X Receptor (LXR), DR4 submotif (AID 2282929); conditions: HepG2 Attagene DR4 cis-reporter, mRNA transcription; actives raise or lower the signal
Outline: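 Cells were transfected with multiple reporter transcription units, exposed to chemicals for 24 hours, then lysed for RNA. Reporter mRNA induction was measured by RT-PCR with capillary electrophoresis detection and fitted in both directions relative to DMSO.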

[3] = ATG_GLI_CIS: Attagene CIS-FACTORIAL HepG2 Assay for human Zinc Finger Protein GLI1 (AID 2282945); conditions: HepG2, Attagene cis-factorial reporter mRNA, GLI element; actives raise or lower the signal
Outline: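 Transiently transfected HepG2 cells report endogenous transcription factor activity via cis-element-driven reporter units. After 24 h compound exposure, reporter mRNA was measured by RT-PCR with capillary electrophoresis; bidirectional fitting against DMSO baseline.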

[4] = ATG_GRE_CIS: Attagene CIS-FACTORIAL HepG2 Assay for human Glucocorticoid Response Elements (GRE) (AID 2282947); conditions: HepG2 GRE cis-reporter, Attagene multiplex mRNA; actives raise or lower the signal
Outline: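 Fluorescence intensity of reporter-specific cDNA fragments, separated by capillary electrophoresis, provides the signal. Constructs carry cis-regulating promoters in transiently transfected HepG2 liver cells; 24 h incubation; fitting is bidirectional against DMSO.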

[5] = molecular target: Hypoxia-inducible factor 1-alpha (Homo sapiens) (UniProt Q16665); experiment: ATG_HIF1a_CIS: Attagene CIS-FACTORIAL HepG2 Assay for human Hypoxia Inducible Factor 1 (HIF1A) (AID 2282951); conditions: HepG2 Attagene cis-factorial HIF1a reporter transcription; actives raise or lower the signal
Outline: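 Measures endogenous transcription-factor activity through cis-regulated reporter mRNA in HepG2. Cells dosed 24 h; transcripts quantified by RT-PCR with 6-FAM-labelled products separated by capillary electrophoresis; DMSO serves as negative control.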

[6] = molecular target: Hepatocyte nuclear factor 6 (Homo sapiens) (UniProt Q9UBC0); experiment: ATG_HNF6_CIS: Attagene CIS-FACTORIAL HepG2 Assay for human Hepatocyte Nuclear Factor 6 (HNF6) (AID 2282952); conditions: HepG2 Attagene cis-factorial HNF6 reporter transcription; actives raise or lower the signal
Outline: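 First, HepG2 cells were transfected with the multiplexed cis reporter library and dosed with chemical for 24 h. Next, RNA was reverse-transcribed, PCR-amplified and fluorescently labelled. Finally, HpaI-digested fragments were read by capillary electrophoresis.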

[7] = molecular target: Heat shock factor protein 1 (Homo sapiens) (UniProt Q00613); experiment: ATG_HSE_CIS: Attagene CIS-FACTORIAL HepG2 Assay for human Heat Shock Transcription Factor 1 (HSE) (AID 2282953); conditions: HepG2 HSE cis-reporter, Attagene RNA transcription; actives raise or lower the signal
Outline: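 Endogenous transcription factor activity captured via cis-promoter reporter units transfected into HepG2; treatment lasted 24 h. Fluorescence intensity of reporter fragments analysed with bidirectional curve fitting, DMSO baseline.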

[8] = ATG_TA_CIS: Attagene CIS-FACTORIAL HepG2 Assay for human TA Basal Promoter (AID 2282964); conditions: HepG2 Attagene CIS-factorial TA basal promoter reporter; actives raise or lower the signal
Outline: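 Fluorescence from labelled RT-PCR reporter fragments, separated by capillary electrophoresis, gives the signal. Cells: HepG2 transiently carrying multiple reporter units, 24 h chemical dosing. Gain or loss relative to DMSO.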

[9] = ATG_TCF_b_cat_CIS: Attagene CIS-FACTORIAL HepG2 Assay for human T-Cell-Factor with beta-catenin (TCF/b-cat) (AID 2282965); conditions: HepG2 TCF/beta-catenin cis-reporter transcription, actives raise or lower the signal
Outline: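 HepG2 cells transiently transfected with cis-promoter-driven multiplexed reporter units; reporter mRNA measured 24 h after dosing by RT-PCR, FAM labelling, HpaI digestion and capillary electrophoresis. Bidirectional fitting relative to DMSO baseline.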

[10] = ATG_TGFb_CIS: Attagene CIS-FACTORIAL HepG2 Assay for human Transforming Growth Factor (TGF) (AID 2282967); conditions: HepG2 Attagene CIS TGFb reporter, mRNA transcription; actives raise or lower the signal
Outline: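 Bidirectional fitting relative to DMSO gave the endpoint. Underlying data: reporter mRNA from HepG2 cells carrying transiently transfected cis-regulated reporter constructs, harvested 24 h after dosing and analyzed by RT-PCR and capillary electrophoresis.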

[11] = molecular target: Transcriptional activator Myb (Homo sapiens) (UniProt P10242); experiment: ATG_Myb_CIS: Attagene CIS-FACTORIAL HepG2 Assay for human Myeloblastosis (Myb) Proto-Oncogene Transcription Factor (AID 2282986); conditions: HepG2 Attagene CIS-FACTORIAL Myb reporter transcription; actives raise or lower the signal
Outline: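 Steps: transfect HepG2 with cis-regulated reporter units; dose with chemical for 24 h; isolate RNA, reverse-transcribe, PCR-amplify and FAM-label reporter sequences; digest with HpaI; resolve by capillary electrophoresis. Activity fitted in both directions relative to DMSO.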

[12] = molecular target: Nuclear respiratory factor 1 (Homo sapiens) (UniProt Q16656); experiment: ATG_NRF1_CIS: Attagene CIS-FACTORIAL HepG2 Assay for human Nuclear Respiratory Factor 1 (NRF1) Orphan Gene (AID 2282987); conditions: HepG2 NRF1 cis-element reporter, Attagene multiplex; actives raise or lower the signal
Outline: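 Fluorescence intensity of labelled reporter cDNA fragments, resolved by capillary electrophoresis, served as readout for NRF1 cis-element activity. Transiently transfected HepG2 cells were dosed for 24 hours; activity in either direction was fitted against DMSO negative control.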

[13] = ATG_NFI_CIS: Attagene CIS-FACTORIAL HepG2 Assay for human Nuclear Factor I (NFI) (AID 2282989); conditions: HepG2 cis-regulatory reporter, NFI response element transcription; actives raise or lower the signal
Outline: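 Cells: human liver HepG2, transiently transfected with promoter-regulated reporter transcription units. Exposure 24 h. Detection: fluorescent RT-PCR products separated by capillary electrophoresis, normalised to DMSO negative control.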

[14] = molecular target: Myc proto-oncogene protein (Homo sapiens) (UniProt P01106); experiment: ATG_Myc_CIS: Attagene CIS-FACTORIAL HepG2 Assay for human Myelocytomatosis (Myc) Proto-Oncogene Transcription Factor (AID 2282990); conditions: HepG2, Attagene cis-reporter transcription factor activity; actives raise or lower the signal
Outline: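 Transiently transfected HepG2 cells bearing cis-promoter reporter units for endogenous transcription factors; 24 h exposure. Reporter mRNA measured by RT-PCR, 6-FAM primer extension, HpaI cut and capillary electrophoresis; bidirectional fit relative to DMSO.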

[15] = ATG_NRF2_ARE_CIS: Attagene CIS-FACTORIAL HepG2 Assay for human Nuclear Factor Erythroid 2 Related Factor 2 (NFR2) response to Antioxidant Response Elements (ARE) (AID 2282992); conditions: HepG2 Attagene ARE/NRF2 reporter, transcription factor activity; actives raise or lower the signal;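 for AC50: reporter mRNA level measured by RT-PCR and capillary electrophoresis fluorescence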
Outline: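 Fluorescence intensity of reporter-specific cDNA fragments, separated by capillary electrophoresis, reflects mRNA induction in transfected HepG2 cells at 24 h. Activity is fitted bidirectionally, DMSO serving as baseline.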

[16] = ATG_Oct_MLP_CIS: Attagene CIS-FACTORIAL HepG2 Assay for human Octamer-Binding Transcription Factor (Oct) (AID 2282993); conditions: HepG2 Attagene cis-factorial Oct reporter, mRNA; actives raise or lower the signal
Outline: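 HepG2, transient MRTU transfection, cis promoter elements; 24 h dosing; RT-PCR/CE fluorescence read-out of reporter mRNA; fit both directions vs DMSO.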

[17] = molecular target: Cellular tumor antigen p53 (Homo sapiens) (UniProt P04637); experiment: ATG_p53_CIS: Attagene CIS-FACTORIAL HepG2 Assay for human p53 Transcription Factor (AID 2282994); conditions: HepG2 p53 cis-element reporter, Attagene mRNA; actives raise or lower the signal
Outline: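 Transiently transfected HepG2 (multiple cis reporter transcription units); exposure 24 h; reporter RNA via RT-PCR, 6-FAM extension, 2 h HpaI digest at 37 C, CE detection; DMSO baseline.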

[18] = molecular target: Nuclear receptor subfamily 1 group I member 2 (Homo sapiens) (UniProt O75469); experiment: ATG_PXR_TRANS: Attagene TRANS-FACTORIAL HepG2 Assay for human Pregnane X Receptor (PXR) (AID 2283008; active = hit-call score of the fitted dose curve at least 0.9, where 1 is the maximum)
Outline: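 Transient HepG2 transfectants carrying multiplexed reporter transcription units; PXR activity read through a Gal4 chimera. 24 h exposure. RT-PCR/CE fluorescence; upward curve fit referenced to DMSO.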

[19] = ATG_XTT_Cytotoxicity: Cytotoxicity Assessment in the Attagene TRANS-FACTORIAL HepG2 Assay (AID 2283584; active = hit-call score of the fitted dose curve at least 0.9, where 1 is the maximum)
Outline: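 HepG2 cells transiently transfected with GAL4-UAS multiple reporter units, dosed 24 h; cytotoxicity read by XTT as loss of signal versus DMSO baseline.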

[20] = molecular target: Transcription factor E2F1 (Homo sapiens) (UniProt Q01094); experiment: ATG_E2F_CIS: Attagene CIS-FACTORIAL HepG2 Assay for human E2F Transcription Factor 1 (AID 2282935); conditions: HepG2 Attagene cis-reporter, E2F reporter RNA transcripts; actives raise or lower the signal
Outline: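 Liver-derived HepG2 cells expressing transfected promoter-driven reporter units received test chemical for 24 hours. Signal gains or losses were fitted bidirectionally against DMSO.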

Measured: AC50

Sequence of Myc proto-oncogene protein (Homo sapiens) (P01106 whole entry, looked up): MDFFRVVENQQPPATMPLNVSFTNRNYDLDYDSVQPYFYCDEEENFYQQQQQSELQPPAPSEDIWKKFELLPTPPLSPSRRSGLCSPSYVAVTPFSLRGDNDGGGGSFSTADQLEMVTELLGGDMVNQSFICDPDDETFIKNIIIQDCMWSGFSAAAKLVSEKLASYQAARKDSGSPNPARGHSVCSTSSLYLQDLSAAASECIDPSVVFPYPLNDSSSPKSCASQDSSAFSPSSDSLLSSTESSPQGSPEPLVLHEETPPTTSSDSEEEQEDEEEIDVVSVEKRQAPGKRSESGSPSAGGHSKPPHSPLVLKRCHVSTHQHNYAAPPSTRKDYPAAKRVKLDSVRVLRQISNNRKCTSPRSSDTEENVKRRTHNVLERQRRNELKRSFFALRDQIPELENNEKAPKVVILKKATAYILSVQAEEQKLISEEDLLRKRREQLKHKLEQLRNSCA
Sequence of Hypoxia-inducible factor 1-alpha (Homo sapiens) (Q16665 whole entry, looked up): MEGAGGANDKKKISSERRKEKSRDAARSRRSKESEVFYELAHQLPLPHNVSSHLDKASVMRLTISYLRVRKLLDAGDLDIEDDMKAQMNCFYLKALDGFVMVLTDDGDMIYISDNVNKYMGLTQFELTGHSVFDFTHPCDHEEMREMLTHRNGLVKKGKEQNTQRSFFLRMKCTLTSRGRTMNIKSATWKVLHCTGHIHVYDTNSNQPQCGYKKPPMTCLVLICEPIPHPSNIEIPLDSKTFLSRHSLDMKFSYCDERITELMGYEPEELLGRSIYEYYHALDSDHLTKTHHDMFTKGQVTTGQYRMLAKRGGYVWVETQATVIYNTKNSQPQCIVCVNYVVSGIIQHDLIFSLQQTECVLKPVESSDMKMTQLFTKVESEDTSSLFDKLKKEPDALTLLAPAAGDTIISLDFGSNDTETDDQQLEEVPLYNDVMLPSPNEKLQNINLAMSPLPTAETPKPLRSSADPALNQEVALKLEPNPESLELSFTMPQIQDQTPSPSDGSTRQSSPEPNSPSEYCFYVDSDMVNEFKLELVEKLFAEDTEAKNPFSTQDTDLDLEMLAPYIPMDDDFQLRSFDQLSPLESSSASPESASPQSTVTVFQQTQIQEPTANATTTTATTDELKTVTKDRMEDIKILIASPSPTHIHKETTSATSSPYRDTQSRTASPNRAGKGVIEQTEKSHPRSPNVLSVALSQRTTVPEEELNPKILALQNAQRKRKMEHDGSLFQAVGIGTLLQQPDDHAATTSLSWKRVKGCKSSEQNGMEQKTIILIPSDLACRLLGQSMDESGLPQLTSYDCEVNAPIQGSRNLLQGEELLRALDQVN
Sequence of Transcription factor E2F1 (Homo sapiens) (Q01094 whole entry, looked up): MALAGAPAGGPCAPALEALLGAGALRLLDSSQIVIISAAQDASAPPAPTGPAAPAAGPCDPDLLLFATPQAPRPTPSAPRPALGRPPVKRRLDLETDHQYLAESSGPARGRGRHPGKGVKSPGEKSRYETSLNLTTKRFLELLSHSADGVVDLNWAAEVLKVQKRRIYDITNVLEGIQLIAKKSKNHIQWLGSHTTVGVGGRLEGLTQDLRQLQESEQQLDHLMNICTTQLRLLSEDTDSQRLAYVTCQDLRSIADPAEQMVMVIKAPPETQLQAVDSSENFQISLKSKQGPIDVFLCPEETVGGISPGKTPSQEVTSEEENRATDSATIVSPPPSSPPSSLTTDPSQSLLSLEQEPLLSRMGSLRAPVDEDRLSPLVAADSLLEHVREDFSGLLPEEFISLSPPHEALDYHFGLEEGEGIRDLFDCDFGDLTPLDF
Sequence of Nuclear respiratory factor 1 (Homo sapiens) (Q16656 whole entry, looked up, the tested form may be a part): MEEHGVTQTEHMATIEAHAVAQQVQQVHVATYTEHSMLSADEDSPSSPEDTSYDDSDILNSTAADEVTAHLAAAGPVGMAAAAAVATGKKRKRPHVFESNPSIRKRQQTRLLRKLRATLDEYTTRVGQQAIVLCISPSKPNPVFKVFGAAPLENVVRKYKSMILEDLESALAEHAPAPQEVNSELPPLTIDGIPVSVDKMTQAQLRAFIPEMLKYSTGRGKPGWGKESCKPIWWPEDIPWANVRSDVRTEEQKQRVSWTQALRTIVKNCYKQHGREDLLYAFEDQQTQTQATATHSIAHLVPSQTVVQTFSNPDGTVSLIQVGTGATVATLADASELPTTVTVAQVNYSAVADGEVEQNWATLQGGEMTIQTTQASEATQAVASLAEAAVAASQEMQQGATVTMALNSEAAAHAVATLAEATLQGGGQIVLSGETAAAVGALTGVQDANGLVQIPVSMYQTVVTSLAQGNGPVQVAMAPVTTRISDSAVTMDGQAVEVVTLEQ
Sequence of Hepatocyte nuclear factor 6 (Homo sapiens) (Q9UBC0 whole entry, looked up, the tested form may be a part): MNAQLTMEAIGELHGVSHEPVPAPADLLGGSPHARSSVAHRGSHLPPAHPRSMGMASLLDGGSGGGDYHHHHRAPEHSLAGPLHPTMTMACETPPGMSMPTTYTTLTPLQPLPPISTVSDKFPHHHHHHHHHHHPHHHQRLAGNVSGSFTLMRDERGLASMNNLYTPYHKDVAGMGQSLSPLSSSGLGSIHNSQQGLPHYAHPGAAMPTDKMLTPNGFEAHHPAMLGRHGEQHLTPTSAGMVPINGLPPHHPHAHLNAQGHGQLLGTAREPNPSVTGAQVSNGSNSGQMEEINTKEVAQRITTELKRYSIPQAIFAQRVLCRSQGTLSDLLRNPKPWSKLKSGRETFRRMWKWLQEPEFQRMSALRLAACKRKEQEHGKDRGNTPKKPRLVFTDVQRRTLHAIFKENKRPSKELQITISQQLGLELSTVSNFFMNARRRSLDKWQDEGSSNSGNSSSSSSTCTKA
Sequence of Cellular tumor antigen p53 (Homo sapiens) (P04637 whole entry, looked up): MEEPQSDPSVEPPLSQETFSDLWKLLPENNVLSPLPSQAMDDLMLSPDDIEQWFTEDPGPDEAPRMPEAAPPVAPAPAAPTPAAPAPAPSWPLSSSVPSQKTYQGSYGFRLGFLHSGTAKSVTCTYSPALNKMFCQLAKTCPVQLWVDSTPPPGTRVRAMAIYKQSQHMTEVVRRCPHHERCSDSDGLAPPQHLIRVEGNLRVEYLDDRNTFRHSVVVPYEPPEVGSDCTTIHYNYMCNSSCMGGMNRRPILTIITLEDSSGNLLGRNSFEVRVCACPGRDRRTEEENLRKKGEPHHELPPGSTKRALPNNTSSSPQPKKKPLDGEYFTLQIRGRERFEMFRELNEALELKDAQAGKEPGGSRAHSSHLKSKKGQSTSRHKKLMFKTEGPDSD
Sequence of Heat shock factor protein 1 (Homo sapiens) (Q00613 whole entry, looked up, the tested form may be a part): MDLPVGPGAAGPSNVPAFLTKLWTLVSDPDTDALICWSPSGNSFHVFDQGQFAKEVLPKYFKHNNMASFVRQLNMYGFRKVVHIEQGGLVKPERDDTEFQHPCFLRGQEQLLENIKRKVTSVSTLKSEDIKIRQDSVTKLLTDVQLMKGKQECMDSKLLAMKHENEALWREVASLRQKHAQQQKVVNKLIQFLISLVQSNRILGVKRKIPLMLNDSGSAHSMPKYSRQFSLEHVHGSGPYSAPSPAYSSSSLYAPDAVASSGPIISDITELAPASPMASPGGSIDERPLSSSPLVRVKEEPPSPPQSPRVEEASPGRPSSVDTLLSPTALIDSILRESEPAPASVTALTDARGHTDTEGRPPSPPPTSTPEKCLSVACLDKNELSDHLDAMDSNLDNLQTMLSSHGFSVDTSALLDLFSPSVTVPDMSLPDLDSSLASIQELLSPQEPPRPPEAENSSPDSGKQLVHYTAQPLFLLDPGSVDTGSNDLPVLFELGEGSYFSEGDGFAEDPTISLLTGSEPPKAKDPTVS
Sequence of Transcriptional activator Myb (Homo sapiens) (P10242 whole entry, looked up): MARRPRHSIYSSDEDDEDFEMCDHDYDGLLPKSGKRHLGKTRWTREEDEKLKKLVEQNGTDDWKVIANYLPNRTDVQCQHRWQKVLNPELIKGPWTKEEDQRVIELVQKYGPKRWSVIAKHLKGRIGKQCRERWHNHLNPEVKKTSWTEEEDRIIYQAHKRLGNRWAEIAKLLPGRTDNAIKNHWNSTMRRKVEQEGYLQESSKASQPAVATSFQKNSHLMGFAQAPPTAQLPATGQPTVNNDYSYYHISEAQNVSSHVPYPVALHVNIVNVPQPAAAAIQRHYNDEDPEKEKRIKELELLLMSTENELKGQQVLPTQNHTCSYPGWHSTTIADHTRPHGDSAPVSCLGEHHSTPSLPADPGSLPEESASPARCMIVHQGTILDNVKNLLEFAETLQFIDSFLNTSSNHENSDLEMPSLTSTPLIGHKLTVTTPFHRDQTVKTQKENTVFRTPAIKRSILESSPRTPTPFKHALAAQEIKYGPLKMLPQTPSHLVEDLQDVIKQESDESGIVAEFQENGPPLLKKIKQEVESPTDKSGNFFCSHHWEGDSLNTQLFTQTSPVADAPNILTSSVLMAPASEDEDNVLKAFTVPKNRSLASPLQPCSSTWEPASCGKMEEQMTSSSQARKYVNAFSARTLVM
Sequence of Nuclear receptor subfamily 1 group I member 2 (Homo sapiens) (O75469 whole entry, looked up, the tested form may be a part): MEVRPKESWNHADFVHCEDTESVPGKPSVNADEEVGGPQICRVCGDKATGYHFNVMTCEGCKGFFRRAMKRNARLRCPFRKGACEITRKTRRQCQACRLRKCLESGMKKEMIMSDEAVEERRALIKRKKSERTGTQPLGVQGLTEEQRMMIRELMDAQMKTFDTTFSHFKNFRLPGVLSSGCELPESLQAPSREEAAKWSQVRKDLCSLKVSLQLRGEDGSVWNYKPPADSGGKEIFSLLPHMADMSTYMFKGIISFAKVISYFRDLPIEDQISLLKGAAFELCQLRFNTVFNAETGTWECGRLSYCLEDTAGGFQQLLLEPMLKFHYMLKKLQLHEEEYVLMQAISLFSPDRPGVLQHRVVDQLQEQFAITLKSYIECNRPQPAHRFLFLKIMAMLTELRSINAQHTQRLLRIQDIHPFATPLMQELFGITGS

CCCCCCCCCCCCCCCCCC[N+](C)(C)C
active: [1] 44.4 µM | [2] 6.61 µM | [3] 43.6 µM | [6] 42.2 µM | [7] 43.9 µM | [9] 16.5 µM | [10] 6.12 µM | [11] 6.05 µM | [12] 16.8 µM | [14] 41.5 µM | [15] 4.81 µM | [16] 6.14 µM | [18] 25 µM
inactive: [4] | [5] | [8] | [13] | [17] | [19]

Cc1ccnc(N)c1
inactive: [1] | [2] | [3] | [4] | [6] | [7] | [8] | [10] | [11] | [12] | [13] | [14] | [16] | [17] | [18] | [19]
active: [5] 76.7 µM | [15] 66.8 µM

CCCCNC(N)=O
inactive: [1] | [2] | [20] | [3] | [4] | [5] | [6] | [7] | [9] | [11] | [12] | [13] | [14] | [15] | [16] | [17] | [18] | [19]

CCCCCCC1CCCC(=O)O1 (configuration not stated)
active: [15] 139 µM
inactive: [1] | [2] | [20] | [3] | [4] | [5] | [6] | [7] | [8] | [9] | [10] | [11] | [12] | [13] | [14] | [16] | [17] | [18] | [19]

CCC(=O)OCc1ccc(OC)cc1
inactive: [1] | [2] | [20] | [3] | [4] | [5] | [6] | [8] | [9] | [10] | [11] | [12] | [13] | [14] | [15] | [16] | [17] | [19]
active: [18] 31.6 µM

CCc1cc(C(N)=S)ccn1
inactive: [1] | [2] | [4] | [6] | [7] | [9] | [11] | [12] | [13] | [15] | [16] | [17] | [19]

C=CCOCC(CC)(CO)COCC=C
inactive: [1] | [2] | [20] | [3] | [4] | [5] | [6] | [7] | [8] | [9] | [10] | [11] | [12] | [13] | [14] | [15] | [16] | [17] | [18] | [19]
